The source of these data is PubChem BioAssay (NCI).

Compounds without any hit were thinned out: in the full panel of roughly 83,000, 20% have a hit.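 Method: cells in 96-well plates; compound added at one concentration; 48 h incubation; percent growth measured; values under 10 scored active.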 Unmarked numbers belong to inactive results. Active and inactive are the calls of the source.

Some test systems named below: NCI-H23 lung; NCI-H226 lung; NCI-H322M lung; HOP-62 NSCLC; NCI-H460 lung; HOP-92 NSCLC; NCI-H522 lung; 786-0 renal; COLO 205 colon; DU-145 prostate; K-562 leukemia; MALME-3M melanoma; MDA-MB-231 breast; RXF 393 renal; SF-268 CNS; SF-295 CNS; SF-539 CNS; UACC-257 melanoma; M14 melanoma.
Holding throughout (assay): NCI-60 one-dose screen, 48 h (100 = growth as untreated, 0 = no growth, -100 = all killed)
Common to all, as to settings: 10 µM unless noted

On to `NS(=O)(=O)c1ccc(C(=O)N=Nc2c(O)[nH]c3ccc(Cl)cc23)cc1`, for which the growth in the assay on NCI-H23 lung was 98.3%; in the assay with NCI-H226 lung it was 103%; in the assay with NCI-H322M lung it was 104%; in the assay with HOP-62 NSCLC, 100%; with NCI-H460 lung, 106%; in the assay on HOP-92 NSCLC, 103%. In addition, the growth is 89.3% with NCI-H522 lung; 102% with 786-0 renal; 120% with COLO 205 colon; 102% with DU-145 prostate; 98.3% in the assay on K-562 leukemia; 90.3% in the assay with MALME-3M melanoma. The growth is 98.7% in the assay on MDA-MB-231 breast; 109% in the assay with RXF 393 renal; 91.9% in the assay with SF-268 CNS; 98.7% with SF-295 CNS; 96.4% in the assay with SF-539 CNS; 103% with UACC-257 melanoma. The growth in the assay with M14 melanoma was 102%.

With `CCN(CC)CCCNc1cc(OC)c(OC)c2cccnc12`, the growth with NCI-H23 lung is 7.1% (active); in the assay with NCI-H226 lung, 110%; with NCI-H322M lung it was 85.1%; with HOP-62 NSCLC, 58.3%; in the assay with NCI-H460 lung, 23.4%; in the assay on HOP-92 NSCLC it was 84.7%. In addition, the growth in the assay on NCI-H522 lung is 20.9%; in the assay with 786-0 renal it was 43.4%; in the assay with COLO 205 colon, 98.4%; in the assay with DU-145 prostate it was 90.3%; in the assay with K-562 leukemia, 66.2%; in the assay on MALME-3M melanoma it was 90.3%. Also, the growth is 74.2% with MDA-MB-231 breast; 113% in the assay on RXF 393 renal; 66.1% in the assay on SF-268 CNS; 79.5% with SF-295 CNS; 55.7% with SF-539 CNS; 67% in the assay on UACC-257 melanoma. In addition, the growth in the assay with M14 melanoma was 48%.

As for `C=C1CC[C@@H]2C(C)(C)[C@H](O)CC[C@@]2(C)[C@@H]1COc1ccc2ccc(=O)oc2c1`, the growth with NCI-H23 lung is 40.7%; in the assay on NCI-H226 lung, 28.5%; in the assay on NCI-H322M lung, 92.4%; with HOP-62 NSCLC it was 45.9%; in the assay on NCI-H460 lung, 90.5%; with HOP-92 NSCLC it was 72.4%. The growth in the assay with NCI-H522 lung is 32.8%; in the assay with 786-0 renal it was 93%; in the assay on COLO 205 colon, 68.7%; with DU-145 prostate, 56.9%; in the assay with K-562 leukemia it was 41.9%; in the assay with MALME-3M melanoma it was 74.3%. Further, the growth in the assay with MDA-MB-231 breast was 84%; in the assay on RXF 393 renal it was 101%; in the assay with SF-268 CNS it was 68.3%; in the assay with SF-295 CNS, 48%; in the assay with SF-539 CNS, 88.4%; in the assay on UACC-257 melanoma it was 69.4%. The growth with M14 melanoma is 53.3%.

With `Oc1nc(NCc2ccccc2)sc1/C=C1\C=Nc2ncccc21`, the growth in the assay with NCI-H23 lung was 51.9%; in the assay on NCI-H226 lung, 62.3%; in the assay with NCI-H322M lung, 61.9%; in the assay on HOP-62 NSCLC, 56.1%; in the assay with NCI-H460 lung it was 81.9%; in the assay on HOP-92 NSCLC, 28.8%. Moreover, the growth in the assay on NCI-H522 lung is 35.2%; in the assay on 786-0 renal, 62.8%; in the assay with COLO 205 colon, 34.2%; in the assay with DU-145 prostate, 56.5%; in the assay on K-562 leukemia, 80.7%; in the assay with MALME-3M melanoma, 129%. Also, the growth is 83.8% in the assay with MDA-MB-231 breast; -14.1% (active) with RXF 393 renal; 52.3% with SF-268 CNS; 73.7% in the assay with SF-295 CNS; 23.3% with SF-539 CNS; 71.3% in the assay on UACC-257 melanoma.

`CN(C)c1ccc(C(=S)c2ccc(N(C)C)cc2)cc1`: the growth was 78.9% in the assay on NCI-H23 lung; 85.9% with NCI-H226 lung; 103% in the assay with NCI-H322M lung; 65.8% in the assay on HOP-62 NSCLC; 92.6% with NCI-H460 lung; 71.3% in the assay on HOP-92 NSCLC. Also, the growth with NCI-H522 lung was 29%; in the assay on 786-0 renal, 95.6%; with COLO 205 colon it was 62%; with DU-145 prostate, 98.9%; in the assay with K-562 leukemia, 28.4%; with MALME-3M melanoma, 50.3%. The growth is 72.2% with MDA-MB-231 breast; 84.2% in the assay with RXF 393 renal; 79.7% in the assay with SF-268 CNS; 80% with SF-295 CNS; 77.1% with SF-539 CNS; 81% in the assay with UACC-257 melanoma.

With `COC(=O)/C=C1/SC(=Nc2ccc(F)cc2)N(CCc2c[nH]c3ccc(O)cc23)C1=O`, the growth in the assay with NCI-H23 lung is 62.2%; in the assay on NCI-H226 lung it was 62.5%; in the assay with NCI-H322M lung, 92.1%; in the assay with HOP-62 NSCLC it was 27.6%; in the assay on NCI-H460 lung, 25.3%; in the assay on HOP-92 NSCLC, 40.2%. The growth is 23.6% in the assay on NCI-H522 lung; 40.6% in the assay on 786-0 renal; 78.2% in the assay on COLO 205 colon; 37.2% in the assay with DU-145 prostate; 37.7% in the assay with K-562 leukemia; 58.9% in the assay with MALME-3M melanoma. Moreover, the growth in the assay with MDA-MB-231 breast is 59.3%; in the assay with RXF 393 renal it was 32%; in the assay with SF-268 CNS it was 45.9%; in the assay on SF-295 CNS, 61.5%; in the assay with SF-539 CNS, 45.3%; in the assay on UACC-257 melanoma, 39.4%. The growth in the assay with M14 melanoma was 40.1%.

For `CCN(CCNc1ccc(C)c2sc3cc(Cl)ccc3c(=O)c12)CC(C)(C)O`, the growth is 82.3% in the assay on NCI-H23 lung; 87.6% with NCI-H226 lung; 74% in the assay with NCI-H322M lung; 45.3% in the assay with HOP-62 NSCLC; 44.4% with NCI-H460 lung; 48.3% with HOP-92 NSCLC. The growth in the assay with NCI-H522 lung was 76.7%; with 786-0 renal it was 47.6%; with COLO 205 colon it was 21.4%; in the assay on DU-145 prostate, 86.8%; in the assay on K-562 leukemia, 29.7%; with MALME-3M melanoma, 67.5%. Besides, the growth was 32% in the assay on MDA-MB-231 breast; -18.5% (active) in the assay on RXF 393 renal; 79.8% in the assay on SF-268 CNS; 88% with SF-295 CNS; 65.8% in the assay with SF-539 CNS; -8.78% (active) in the assay on UACC-257 melanoma. For the same compound, the growth in the assay with M14 melanoma is -65.9% (active).

`Fc1ccc(/C=C/[C@@H]2C[C@@H](F)CCO2)cc1`: the growth in the assay on NCI-H23 lung is 104%; with NCI-H226 lung, 101%; with NCI-H322M lung, 82.1%; with HOP-62 NSCLC, 105%; in the assay with NCI-H460 lung it was 99.7%; in the assay with HOP-92 NSCLC, 73.6%. Moreover, the growth in the assay with NCI-H522 lung was 91%; with 786-0 renal, 94.4%; with COLO 205 colon it was 102%; in the assay with DU-145 prostate it was 113%; with K-562 leukemia it was 64.2%; in the assay on MALME-3M melanoma, 99.7%. Besides, the growth was 98.2% in the assay with MDA-MB-231 breast; 96.4% with RXF 393 renal; 104% in the assay with SF-268 CNS; 94.8% in the assay on SF-295 CNS; 103% in the assay on SF-539 CNS; 93.9% with UACC-257 melanoma. Also, the growth with M14 melanoma was 85.5%.
